Among the data in PubChem BioAssay (EPA / NIEHS) are outcome and AC50 values, retold here.

Records with an inconclusive call do not appear. The source made the active and inactive calls. How the source made its calls: active means hit-call score of the fitted dose curve at least 0.9, where 1 is the maximum; inconclusive means response in the unintended direction; inactive means score below 0.9.

Sequence of Estrogen receptor (Homo sapiens) + Estrogen receptor beta (Homo sapiens) (P03372 whole entry, looked up, the tested form may be a part): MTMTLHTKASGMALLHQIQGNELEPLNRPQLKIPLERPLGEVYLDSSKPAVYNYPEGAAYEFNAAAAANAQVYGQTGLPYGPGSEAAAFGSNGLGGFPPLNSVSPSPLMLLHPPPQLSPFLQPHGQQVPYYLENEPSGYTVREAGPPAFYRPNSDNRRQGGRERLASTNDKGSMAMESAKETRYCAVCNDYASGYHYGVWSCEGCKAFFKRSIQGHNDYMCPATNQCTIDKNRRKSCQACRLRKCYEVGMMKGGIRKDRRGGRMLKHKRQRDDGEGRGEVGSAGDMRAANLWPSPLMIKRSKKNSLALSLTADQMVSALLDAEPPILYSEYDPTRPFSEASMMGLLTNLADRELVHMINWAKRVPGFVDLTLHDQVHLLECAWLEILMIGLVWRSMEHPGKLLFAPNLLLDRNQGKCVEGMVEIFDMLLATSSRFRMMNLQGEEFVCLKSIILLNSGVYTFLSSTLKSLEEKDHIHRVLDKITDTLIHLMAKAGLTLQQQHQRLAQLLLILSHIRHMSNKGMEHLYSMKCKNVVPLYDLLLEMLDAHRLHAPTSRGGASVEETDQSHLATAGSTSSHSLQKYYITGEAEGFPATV
Sequence of Estrogen receptor (Homo sapiens) + Estrogen receptor beta (Homo sapiens) (Q92731 whole entry, looked up, the tested form may be a part): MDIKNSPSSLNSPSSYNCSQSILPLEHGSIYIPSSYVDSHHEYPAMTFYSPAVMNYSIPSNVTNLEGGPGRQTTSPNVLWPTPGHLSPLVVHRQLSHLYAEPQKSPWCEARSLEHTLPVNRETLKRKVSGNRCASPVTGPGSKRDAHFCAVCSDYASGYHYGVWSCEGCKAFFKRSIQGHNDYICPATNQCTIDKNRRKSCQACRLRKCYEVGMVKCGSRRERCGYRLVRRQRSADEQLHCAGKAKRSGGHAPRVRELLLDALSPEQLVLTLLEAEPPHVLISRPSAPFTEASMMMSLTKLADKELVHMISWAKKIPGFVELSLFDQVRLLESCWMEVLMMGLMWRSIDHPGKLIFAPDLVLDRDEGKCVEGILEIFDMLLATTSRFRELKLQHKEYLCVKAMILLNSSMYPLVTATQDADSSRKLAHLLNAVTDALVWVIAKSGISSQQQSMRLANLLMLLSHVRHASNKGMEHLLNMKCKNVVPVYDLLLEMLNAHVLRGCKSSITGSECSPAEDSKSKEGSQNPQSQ
Sequence of Bile acid receptor (Homo sapiens) (Q96RI1 whole entry, looked up): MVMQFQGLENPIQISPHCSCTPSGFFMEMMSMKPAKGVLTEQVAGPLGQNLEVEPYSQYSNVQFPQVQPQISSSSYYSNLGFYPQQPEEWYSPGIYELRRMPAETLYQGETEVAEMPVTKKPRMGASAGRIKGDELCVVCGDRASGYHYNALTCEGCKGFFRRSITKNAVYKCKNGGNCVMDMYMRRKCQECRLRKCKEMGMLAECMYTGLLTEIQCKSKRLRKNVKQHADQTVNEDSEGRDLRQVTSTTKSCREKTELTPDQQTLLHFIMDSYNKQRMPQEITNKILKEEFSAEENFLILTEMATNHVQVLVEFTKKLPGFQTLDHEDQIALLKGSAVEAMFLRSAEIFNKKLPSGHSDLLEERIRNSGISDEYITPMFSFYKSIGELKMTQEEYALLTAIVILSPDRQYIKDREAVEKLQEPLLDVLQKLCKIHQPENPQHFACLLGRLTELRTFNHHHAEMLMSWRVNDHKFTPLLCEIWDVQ

For one assay, the target named is Estrogen receptor (Homo sapiens) (UniProt P03372). The experiment in a line: NVS_NR_hER: NovaScreen (NVS) Nuclear Receptor Binding Assay for human Estrogen Receptor (ER) (AID 2283348). The gist of the method: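 Radiodetection of ligand displacement in a lysate-based, cell-free format using MCF7 extracts, read at 18 hours. Duplicate 25 uM primary testing, then concentration series for actives.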
Sequence of Estrogen receptor (Homo sapiens) (P03372 whole entry, looked up, the tested form may be a part): as the sequence (P03372 whole entry, looked up, the tested form may be a part) above
As to `ClC1=C(Cl)[C@]2(Cl)[C@@H]3[C@@H]4C[C@@H]([C@H]5O[C@@H]45)[C@@H]3[C@@]1(Cl)C2(Cl)Cl`, the compound was classed as inactive.

In the case of `Clc1ccc(C(c2ccccc2Cl)C(Cl)(Cl)Cl)cc1` (stereo not given), the compound was called inactive.

Consider `O=C(O)C(F)(F)C(F)(F)C(F)(F)C(F)(F)C(F)(F)C(F)(F)C(F)(F)C(F)(F)C(F)(F)F`, for which the result was inactive.

A further assay has the same target. The experiment in a line: OT_ER_ERaERa_1440: Odyssey Thera (OT) 24-hour HEK293T Protein-Complementation Assay for Estrogen Receptor-alpha/-alpha Homodimer (AID 2283349).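 Further: hits raise fluorescence above DMSO for agonists and antagonists alike.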 The method in brief:
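Stably transfected HEK293T; ERα LBD homodimer PCA. 24 h dosing, fluorescence intensity read, gain-of-signal vs DMSO.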
On to `NS(=O)(=O)C(F)(F)C(F)(F)C(F)(F)C(F)(F)C(F)(F)C(F)(F)C(F)(F)C(F)(F)F`, for which the compound was classed as inactive.

Regarding `Clc1ccc(C(Cl)(Cl)Cl)cc1`, the call was inactive.

`C=CC(N)=O`: the call was inactive.

As to `Cc1ccccc1[N+](=O)[O-]`, the outcome was inactive.

As for `Cc1cc2c3c(c1)C(c1ccccc1)=N[C@@H](NC(=O)c1ccncc1)C(=O)N3CC2`, the compound was called inactive.

Regarding `c1cc2ccc3cccc4ccc(c1)c2c34`, the outcome was inactive.

For `CCSC(=O)N(CC)C1CCCCC1`, the outcome was inactive.

Turning to `Cc1ccccc1O`, the compound was classed as inactive.

Turning to `ClC1=C(Cl)[C@]2(Cl)[C@@H]3[C@@H]4C[C@@H]([C@H]5O[C@@H]45)[C@@H]3[C@@]1(Cl)C2(Cl)Cl`, the result was inactive.

Consider `O=C(N[C@H]1CN2CCC1CC2)c1cc2ccoc2cn1`, for which the outcome was inactive.

As for `Clc1ccc(Cl)cc1`, the outcome was inactive.

For `O=C(O)C(F)(F)C(F)(F)C(F)(F)C(F)(F)C(F)(F)C(F)(F)C(F)(F)C(F)(F)C(F)(F)F`, the call was inactive.

As for `C1CC2OC2CC1C1CO1` (stereo not given), the call was inactive.

Turning to `CCOP(=S)(OCC)SCSC(C)(C)C`, the compound was called inactive.

On to `COS(=O)(=O)OC`, for which the compound was called inactive.

With `CC#Cc1cc(C)nc(Nc2ccccc2)n1`, the compound was called inactive.

For the compound `CCC(C)c1cc([N+](=O)[O-])cc([N+](=O)[O-])c1O` (stereo not given), the call was inactive.

For `O=S(=O)(O)C(F)(F)C(F)(F)C(F)(F)C(F)(F)F`, the compound was classed as inactive.

With `CC(C)C(=O)OCC(C)(C)C(OC(=O)C(C)C)C(C)C` (stereo not given), the result was inactive.

As to `CCCCCCOC(=O)c1ccccc1C(=O)OCCCCCC`, the compound was called inactive.

As for `Cc1cccc(C)c1N`, the outcome was inactive.

For `O=C(NC(=O)c1c(F)cccc1F)Nc1cc(Cl)c(OC(F)(F)C(F)F)c(Cl)c1`, the call was inactive.

For the compound `Sc1ccccc1`, the call was inactive.

As to `OCC(O)CO`, the outcome was inactive.

`O=C(NC(=O)c1cc(F)c(F)cc1Cl)Nc1cc(F)ccc1N1CCC(C(=O)O)CC1`: the result was inactive.

As for `CC1=C2C[C@H]3[C@@H](CC=C4C[C@@H](O)CC[C@@]43C)[C@@H]2CC[C@]12O[C@@H]1C[C@H](C)CN[C@H]1[C@H]2C`, the outcome was inactive.

Take `CN(C)CCO`: the compound was classed as inactive.

For the compound `CCCCCCCCOC(=O)c1ccccc1C(=O)OCCCCCCCC`, the outcome was inactive.

`CN(C)c1nc(=O)n(C2CCCCC2)c(=O)n1C`: the result was inactive.

The target in another assay is Bile acid receptor (Homo sapiens) (UniProt Q96RI1). Nature of the assay: NVS_NR_hFXR_Antagonist: NovaScreen (NVS) Nuclear Receptor Binding Assay for human Farnesoid X Receptor Antagonism (FXR) (AID 2283350). The gist of the method:
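Antagonist-format time-resolved FRET binding assay with extracted human receptor protein, read 1 hour after compound addition. Compounds first screened at 25 uM in duplicate, then actives tested in concentration series, with loss of signal relative to DMSO.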
In the case of `Clc1ccc(C(Cl)(Cl)Cl)cc1`, the result was inactive.

As for `Cc1cc2c3c(c1)C(c1ccccc1)=N[C@@H](NC(=O)c1ccncc1)C(=O)N3CC2`, the outcome was inactive.

As to `c1cc2ccc3cccc4ccc(c1)c2c34`, the compound was classed as inactive.

The target of a further assay is Estrogen receptor (Homo sapiens) (UniProt P03372). The experiment in a line: OT_ER_ERaERa_0480: Odyssey Thera (OT) 8-hour HEK293T Protein-Complementation Assay for Estrogen Receptor-alpha/-alpha Homodimer (AID 2283351).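 Further: rise in fluorescence from reassembled reporter fragments on ERα LBD homodimer in nucleus or whole cell.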 The method in brief:
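Cells were treated for 8 hours, then imaged on a laser scanning plate cytometer. Complementation of reporter fragments fused to the human ERα ligand-binding domain (residues 310-547) in HEK293T gave fluorescence, and gain of signal over vehicle was fitted.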
Take `NS(=O)(=O)C(F)(F)C(F)(F)C(F)(F)C(F)(F)C(F)(F)C(F)(F)C(F)(F)C(F)(F)F`: the AC50 (usually the concentration at which the activity in the assay is half-maximal) is 76 µM (active).

`Clc1ccc(C(Cl)(Cl)Cl)cc1`: the call was inactive.

For the compound `C=CC(N)=O`, the outcome was inactive.

`Cc1ccccc1[N+](=O)[O-]`: the compound was classed as inactive.

On to `c1cc2ccc3cccc4ccc(c1)c2c34`, for which the compound was called inactive.

`CCSC(=O)N(CC)C1CCCCC1`: the call was inactive.

In the case of `Cc1ccccc1O`, the result was inactive.

With `ClC1=C(Cl)[C@]2(Cl)[C@@H]3[C@@H]4C[C@@H]([C@H]5O[C@@H]45)[C@@H]3[C@@]1(Cl)C2(Cl)Cl`, the call was inactive.

In the case of `O=C(N[C@H]1CN2CCC1CC2)c1cc2ccoc2cn1`, the call was inactive.

In the case of `Clc1ccc(Cl)cc1`, the compound was classed as inactive.

`O=C(O)C(F)(F)C(F)(F)C(F)(F)C(F)(F)C(F)(F)C(F)(F)C(F)(F)C(F)(F)C(F)(F)F`: the outcome was inactive.

Consider `C1CC2OC2CC1C1CO1` (stereo not given), for which the compound was called inactive.

Take `CCOP(=S)(OCC)SCSC(C)(C)C`: the result was inactive.

Turning to `COS(=O)(=O)OC`, the compound was classed as inactive.

For the compound `CC#Cc1cc(C)nc(Nc2ccccc2)n1`, the call was inactive.

With `CCC(C)c1cc([N+](=O)[O-])cc([N+](=O)[O-])c1O` (stereo not given), the compound was called inactive.

As to `CCCCCCOC(=O)c1ccccc1C(=O)OCCCCCC`, the outcome was inactive.

Consider `Cc1cccc(C)c1N`, for which the compound was called inactive.

As to `O=C(NC(=O)c1c(F)cccc1F)Nc1cc(Cl)c(OC(F)(F)C(F)F)c(Cl)c1`, the compound was classed as inactive.

In the case of `Sc1ccccc1`, the compound was called inactive.

As for `OCC(O)CO`, the outcome was inactive.

As for `O=C(NC(=O)c1cc(F)c(F)cc1Cl)Nc1cc(F)ccc1N1CCC(C(=O)O)CC1`, the compound was classed as inactive.

As to `CC1=C2C[C@H]3[C@@H](CC=C4C[C@@H](O)CC[C@@]43C)[C@@H]2CC[C@]12O[C@@H]1C[C@H](C)CN[C@H]1[C@H]2C`, the compound was called inactive.

Turning to `CN(C)CCO`, the compound was called inactive.

With `CCCCCCCCOC(=O)c1ccccc1C(=O)OCCCCCCCC`, the call was inactive.

As for `CN(C)c1nc(=O)n(C2CCCCC2)c(=O)n1C`, the call was inactive.

The next assay has as its target Estrogen receptor (Homo sapiens) + Estrogen receptor beta (Homo sapiens) (UniProt P03372+Q92731). Nature of the assay: OT_ER_ERaERb_0480: Odyssey Thera (OT) 8-hour HEK293T Protein-Complementation Assay for Estrogen Receptor-alpha/-beta Heterodimer (AID 2283352). The gist of the method: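 Human HEK293T cells were treated for 8 hours and receptor heterodimerisation was detected through reconstitution of a fluorescent reporter split between ER-alpha and ER-beta ligand-binding domains. Activity was analysed as gain of signal against DMSO.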
For the compound `NS(=O)(=O)C(F)(F)C(F)(F)C(F)(F)C(F)(F)C(F)(F)C(F)(F)C(F)(F)C(F)(F)F`, the concentration at half-maximal activity (AC50) was 72.1 µM (active).

Consider `Cc1cc2c3c(c1)C(c1ccccc1)=N[C@@H](NC(=O)c1ccncc1)C(=O)N3CC2`, for which the result was inactive.

On to `Cc1ccccc1O`, for which the result was inactive.

For `O=C(N[C@H]1CN2CCC1CC2)c1cc2ccoc2cn1`, the outcome was inactive.

As to `Clc1ccc(Cl)cc1`, the outcome was inactive.

For the compound `C1CC2OC2CC1C1CO1` (stereo not given), the result was inactive.

Regarding `CC#Cc1cc(C)nc(Nc2ccccc2)n1`, the result was inactive.

With `CCC(C)c1cc([N+](=O)[O-])cc([N+](=O)[O-])c1O` (stereo not given), the outcome was inactive.

Turning to `CC(C)C(=O)OCC(C)(C)C(OC(=O)C(C)C)C(C)C` (stereo not given), the outcome was inactive.

With `Cc1cccc(C)c1N`, the result was inactive.

For `O=C(NC(=O)c1c(F)cccc1F)Nc1cc(Cl)c(OC(F)(F)C(F)F)c(Cl)c1`, the outcome was inactive.

For `OCC(O)CO`, the result was inactive.

Regarding `CN(C)CCO`, the result was inactive.

On to `CCCCCCCCOC(=O)c1ccccc1C(=O)OCCCCCCCC`, for which the result was inactive.
